From publication PMC7862700, “An all-to-all approach to the identification of sequence-specific readers for epigenetic DNA modifications on cytosine”

Experiments:
Test in all cases: DAPPL (digital affinity profiling via proximity ligation, sequencing); 10 mM Tris-HCl pH 7.5, 50 mM NaCl, 1 mM DTT, 4% glycerol, room temperature, 30 min; GST-TFs on glutathione beads, 16-mer random dsDNA library, 0.1% formaldehyde crosslink after washing; high values mean tight binding
[1] = target: T1, FLI1 (Homo sapiens, UniProt Q01543 1-452); conditions: protein: recombinant; tags: N-terminal GST; dsDNA, one strand shown
T1 sequence: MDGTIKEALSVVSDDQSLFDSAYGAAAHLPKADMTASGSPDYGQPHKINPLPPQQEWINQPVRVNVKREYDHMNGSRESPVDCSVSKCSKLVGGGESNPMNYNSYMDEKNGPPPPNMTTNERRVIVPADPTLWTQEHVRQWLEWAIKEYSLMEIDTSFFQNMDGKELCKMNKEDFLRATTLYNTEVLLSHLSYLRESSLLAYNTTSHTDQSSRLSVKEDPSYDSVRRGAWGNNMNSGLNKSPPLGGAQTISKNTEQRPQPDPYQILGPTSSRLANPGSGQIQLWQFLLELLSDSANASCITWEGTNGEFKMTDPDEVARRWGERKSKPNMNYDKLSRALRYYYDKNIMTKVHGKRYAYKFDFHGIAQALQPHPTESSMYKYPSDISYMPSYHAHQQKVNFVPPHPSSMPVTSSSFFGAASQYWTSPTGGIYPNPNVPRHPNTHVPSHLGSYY
Summary of the method: (§1)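 GST fusions of human transcription factors were expressed in yeast and captured with glutathione beads. Once given DNA barcodes and pooled alongside a tag-only sample, they were incubated for 30 min at room temperature with 200 nmole of a random double-stranded 16-mer DNA library in Tris/NaCl/DTT/glycerol buffer, then washed, crosslinked (0.1% formaldehyde), proximity-ligated, PCR-amplified and sequenced on an Illumina NextSeq500. The binding signal of each hexamer is its read frequency for a factor divided by its frequency for the tag-only sample.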

[2] = target: T2, ELK1 (Homo sapiens, UniProt P19419 1-428); conditions: protein: recombinant; tags: N-terminal GST; dsDNA, one strand shown
T2 sequence: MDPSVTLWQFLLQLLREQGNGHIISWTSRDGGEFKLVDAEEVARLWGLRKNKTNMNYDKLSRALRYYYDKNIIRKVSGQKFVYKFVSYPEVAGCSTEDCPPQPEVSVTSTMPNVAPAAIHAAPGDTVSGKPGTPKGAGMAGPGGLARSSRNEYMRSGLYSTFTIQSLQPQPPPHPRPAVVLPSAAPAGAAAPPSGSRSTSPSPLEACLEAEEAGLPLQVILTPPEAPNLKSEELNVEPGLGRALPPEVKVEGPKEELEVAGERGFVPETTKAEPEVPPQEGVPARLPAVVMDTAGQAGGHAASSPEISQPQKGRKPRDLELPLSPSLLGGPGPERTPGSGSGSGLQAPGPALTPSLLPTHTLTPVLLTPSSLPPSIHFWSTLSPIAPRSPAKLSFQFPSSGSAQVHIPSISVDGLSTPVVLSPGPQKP
Summary of the method: as §1

[3] = target: T3, GABPA (Homo sapiens, UniProt Q06546 1-454); conditions: protein: recombinant; tags: N-terminal GST; dsDNA, one strand shown
T3 sequence: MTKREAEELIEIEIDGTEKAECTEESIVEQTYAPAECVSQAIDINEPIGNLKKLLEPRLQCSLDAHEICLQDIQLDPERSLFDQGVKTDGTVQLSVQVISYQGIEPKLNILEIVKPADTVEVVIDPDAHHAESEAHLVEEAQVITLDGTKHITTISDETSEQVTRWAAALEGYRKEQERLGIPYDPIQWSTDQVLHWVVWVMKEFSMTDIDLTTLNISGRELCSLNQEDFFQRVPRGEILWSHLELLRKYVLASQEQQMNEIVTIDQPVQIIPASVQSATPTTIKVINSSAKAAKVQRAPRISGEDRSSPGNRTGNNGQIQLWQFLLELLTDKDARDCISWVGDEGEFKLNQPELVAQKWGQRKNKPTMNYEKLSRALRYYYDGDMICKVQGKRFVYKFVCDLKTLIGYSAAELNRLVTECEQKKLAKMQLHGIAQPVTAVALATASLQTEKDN
Summary of the method: as §1

[4] = target: T4, ERG (Homo sapiens, UniProt P11308 1-479); conditions: protein: recombinant; tags: N-terminal GST; dsDNA, one strand shown
T4 sequence: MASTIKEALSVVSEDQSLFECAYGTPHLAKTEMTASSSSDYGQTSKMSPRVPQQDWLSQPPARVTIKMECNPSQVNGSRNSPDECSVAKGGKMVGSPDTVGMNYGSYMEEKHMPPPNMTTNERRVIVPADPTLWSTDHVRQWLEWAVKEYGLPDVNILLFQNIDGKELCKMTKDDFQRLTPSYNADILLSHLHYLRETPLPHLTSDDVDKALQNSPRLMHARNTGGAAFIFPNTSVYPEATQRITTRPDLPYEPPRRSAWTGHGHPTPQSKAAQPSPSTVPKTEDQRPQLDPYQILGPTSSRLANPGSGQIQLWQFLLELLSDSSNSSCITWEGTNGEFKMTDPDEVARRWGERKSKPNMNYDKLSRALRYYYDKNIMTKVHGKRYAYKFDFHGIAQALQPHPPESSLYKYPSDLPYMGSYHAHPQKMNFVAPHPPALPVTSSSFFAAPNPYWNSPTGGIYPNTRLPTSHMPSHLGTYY
Summary of the method: as §1

[5] = target: ELF1 (Homo sapiens, UniProt P32519 1-619); conditions: protein: recombinant; tags: N-terminal GST; dsDNA, one strand shown
Summary of the method: as §1

[6] = target: T5, EHF (Homo sapiens, UniProt Q9NZC4 1-300); conditions: protein: recombinant; tags: N-terminal GST; dsDNA, one strand shown
T5 sequence: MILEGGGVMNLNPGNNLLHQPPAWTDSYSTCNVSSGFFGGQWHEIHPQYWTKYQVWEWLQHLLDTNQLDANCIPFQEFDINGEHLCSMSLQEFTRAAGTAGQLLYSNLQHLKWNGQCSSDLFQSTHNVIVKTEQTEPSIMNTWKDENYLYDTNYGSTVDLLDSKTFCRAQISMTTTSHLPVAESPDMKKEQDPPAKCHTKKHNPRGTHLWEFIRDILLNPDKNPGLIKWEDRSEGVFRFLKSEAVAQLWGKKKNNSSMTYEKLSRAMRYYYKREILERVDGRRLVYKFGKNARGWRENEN
Summary of the method: as §1

[7] = target: SPI1 (Homo sapiens, UniProt P17947 1-270); conditions: protein: recombinant; tags: N-terminal GST; dsDNA, one strand shown
Summary of the method: as §1

[8] = target: SPIB (Homo sapiens, UniProt Q01892 1-262); conditions: protein: recombinant; tags: N-terminal GST; dsDNA, one strand shown
Summary of the method: as §1

[9] = target: T6, ELK3 (Homo sapiens, UniProt P41970 1-407); conditions: protein: recombinant; tags: N-terminal GST; dsDNA, one strand shown
T6 sequence: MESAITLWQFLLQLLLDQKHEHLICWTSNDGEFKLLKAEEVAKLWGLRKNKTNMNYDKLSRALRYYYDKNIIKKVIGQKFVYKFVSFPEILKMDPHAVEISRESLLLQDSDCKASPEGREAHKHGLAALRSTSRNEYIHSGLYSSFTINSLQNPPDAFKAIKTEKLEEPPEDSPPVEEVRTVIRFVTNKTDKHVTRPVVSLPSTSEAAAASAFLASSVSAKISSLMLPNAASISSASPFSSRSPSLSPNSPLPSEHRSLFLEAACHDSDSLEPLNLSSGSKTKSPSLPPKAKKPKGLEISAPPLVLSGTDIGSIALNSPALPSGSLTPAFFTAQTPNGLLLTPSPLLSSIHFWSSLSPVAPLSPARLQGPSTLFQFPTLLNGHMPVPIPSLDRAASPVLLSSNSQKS
Summary of the method: as §1

[10] = target: T7, FEV (Homo sapiens, UniProt Q99581 1-238); conditions: protein: recombinant; tags: N-terminal GST; dsDNA, one strand shown
T7 sequence: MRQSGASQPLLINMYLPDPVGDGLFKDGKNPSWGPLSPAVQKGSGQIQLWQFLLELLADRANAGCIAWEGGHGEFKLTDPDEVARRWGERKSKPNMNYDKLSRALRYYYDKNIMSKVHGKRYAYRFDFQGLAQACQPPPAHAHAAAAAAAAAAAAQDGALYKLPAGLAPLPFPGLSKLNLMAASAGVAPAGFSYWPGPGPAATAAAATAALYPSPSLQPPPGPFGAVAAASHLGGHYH
Summary of the method: as §1

[11] = target: ETV5 (Homo sapiens, UniProt P41161 1-510); conditions: protein: recombinant; tags: N-terminal GST; dsDNA, one strand shown
Summary of the method: as §1

[12] = target: HSF1 (Homo sapiens, UniProt Q00613 1-529); conditions: protein: recombinant; tags: N-terminal GST; chain copies: 3; dsDNA, one strand shown
Summary of the method: as §1

[13] = target: T8, SPIC (Homo sapiens, UniProt Q8N5J4 1-248); conditions: protein: recombinant; tags: N-terminal GST; dsDNA, one strand shown
T8 sequence: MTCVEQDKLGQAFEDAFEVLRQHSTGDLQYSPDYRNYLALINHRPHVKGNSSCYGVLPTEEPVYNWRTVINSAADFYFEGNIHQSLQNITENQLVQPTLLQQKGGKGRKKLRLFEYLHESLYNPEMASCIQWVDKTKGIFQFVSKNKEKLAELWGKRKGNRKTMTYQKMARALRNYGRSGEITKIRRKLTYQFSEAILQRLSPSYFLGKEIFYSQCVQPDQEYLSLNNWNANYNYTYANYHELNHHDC
Summary of the method: as §1

[14] = target: ELF4 (Homo sapiens, UniProt Q99607 1-663); conditions: protein: recombinant; tags: N-terminal GST; dsDNA, one strand shown
Summary of the method: as §1

[15] = target: T9, ELK4 (Homo sapiens, UniProt P28324-2 1-405); conditions: protein: recombinant; tags: N-terminal GST; dsDNA, one strand shown
T9 sequence: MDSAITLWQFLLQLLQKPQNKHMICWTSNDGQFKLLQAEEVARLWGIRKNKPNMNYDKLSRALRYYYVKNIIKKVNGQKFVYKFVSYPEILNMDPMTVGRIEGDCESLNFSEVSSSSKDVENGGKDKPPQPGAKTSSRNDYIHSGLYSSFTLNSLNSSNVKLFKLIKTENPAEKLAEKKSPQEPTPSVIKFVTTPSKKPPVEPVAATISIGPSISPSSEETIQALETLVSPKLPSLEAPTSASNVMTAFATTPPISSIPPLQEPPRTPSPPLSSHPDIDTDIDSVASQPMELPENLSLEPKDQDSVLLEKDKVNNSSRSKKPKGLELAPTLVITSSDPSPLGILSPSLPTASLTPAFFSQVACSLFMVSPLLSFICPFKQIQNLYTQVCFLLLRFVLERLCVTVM
Summary of the method: as §1

[16] = target: T10, ETV2 (Homo sapiens, UniProt O00321 1-342); conditions: protein: recombinant; tags: N-terminal GST; dsDNA, one strand shown
T10 sequence: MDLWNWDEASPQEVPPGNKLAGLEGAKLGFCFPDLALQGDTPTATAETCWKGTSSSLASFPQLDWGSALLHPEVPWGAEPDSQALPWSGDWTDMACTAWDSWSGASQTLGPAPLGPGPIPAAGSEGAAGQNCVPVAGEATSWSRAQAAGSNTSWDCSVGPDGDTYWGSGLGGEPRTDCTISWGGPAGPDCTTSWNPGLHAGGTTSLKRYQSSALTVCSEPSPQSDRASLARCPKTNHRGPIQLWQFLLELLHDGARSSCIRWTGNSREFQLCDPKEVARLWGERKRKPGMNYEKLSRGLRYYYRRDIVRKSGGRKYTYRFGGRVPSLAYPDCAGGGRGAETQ
Summary of the method: as §1

[17] = target: T11, ELF3 (Homo sapiens, UniProt P78545 1-371); conditions: protein: recombinant; tags: N-terminal GST; dsDNA, one strand shown
T11 sequence: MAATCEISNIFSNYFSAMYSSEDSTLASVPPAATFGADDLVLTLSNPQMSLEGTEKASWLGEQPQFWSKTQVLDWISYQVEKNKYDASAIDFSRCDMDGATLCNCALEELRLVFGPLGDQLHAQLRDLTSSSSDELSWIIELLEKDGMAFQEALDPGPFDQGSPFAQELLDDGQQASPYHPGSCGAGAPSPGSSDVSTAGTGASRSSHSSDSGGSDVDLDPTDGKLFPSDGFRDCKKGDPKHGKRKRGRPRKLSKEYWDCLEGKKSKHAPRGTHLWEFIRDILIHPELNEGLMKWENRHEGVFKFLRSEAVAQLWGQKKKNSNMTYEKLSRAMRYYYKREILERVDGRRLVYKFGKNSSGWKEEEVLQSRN
Summary of the method: as §1

[18] = target: CRX (Homo sapiens, UniProt O43186 1-299); conditions: protein: recombinant; tags: N-terminal GST; dsDNA, one strand shown
Summary of the method: as §1

[19] = target: ETV1 (Homo sapiens, UniProt P50549 1-477); conditions: protein: recombinant; tags: N-terminal GST; dsDNA, one strand shown
Summary of the method: as §1

Chain of ETV5 (P41161 whole entry): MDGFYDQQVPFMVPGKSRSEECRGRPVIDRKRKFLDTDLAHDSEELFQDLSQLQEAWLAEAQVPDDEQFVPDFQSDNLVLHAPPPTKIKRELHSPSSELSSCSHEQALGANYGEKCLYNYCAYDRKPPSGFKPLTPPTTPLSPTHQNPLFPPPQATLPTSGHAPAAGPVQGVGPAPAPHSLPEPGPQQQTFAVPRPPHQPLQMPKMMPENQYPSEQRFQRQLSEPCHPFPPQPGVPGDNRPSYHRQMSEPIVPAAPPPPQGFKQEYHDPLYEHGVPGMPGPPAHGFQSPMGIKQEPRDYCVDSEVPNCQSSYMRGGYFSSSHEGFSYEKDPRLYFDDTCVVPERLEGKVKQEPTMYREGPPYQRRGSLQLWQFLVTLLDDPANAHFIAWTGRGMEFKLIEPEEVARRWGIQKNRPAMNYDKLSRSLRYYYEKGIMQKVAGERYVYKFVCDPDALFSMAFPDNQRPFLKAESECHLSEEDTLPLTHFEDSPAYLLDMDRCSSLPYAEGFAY
Chain of ELF1 (P32519 whole entry): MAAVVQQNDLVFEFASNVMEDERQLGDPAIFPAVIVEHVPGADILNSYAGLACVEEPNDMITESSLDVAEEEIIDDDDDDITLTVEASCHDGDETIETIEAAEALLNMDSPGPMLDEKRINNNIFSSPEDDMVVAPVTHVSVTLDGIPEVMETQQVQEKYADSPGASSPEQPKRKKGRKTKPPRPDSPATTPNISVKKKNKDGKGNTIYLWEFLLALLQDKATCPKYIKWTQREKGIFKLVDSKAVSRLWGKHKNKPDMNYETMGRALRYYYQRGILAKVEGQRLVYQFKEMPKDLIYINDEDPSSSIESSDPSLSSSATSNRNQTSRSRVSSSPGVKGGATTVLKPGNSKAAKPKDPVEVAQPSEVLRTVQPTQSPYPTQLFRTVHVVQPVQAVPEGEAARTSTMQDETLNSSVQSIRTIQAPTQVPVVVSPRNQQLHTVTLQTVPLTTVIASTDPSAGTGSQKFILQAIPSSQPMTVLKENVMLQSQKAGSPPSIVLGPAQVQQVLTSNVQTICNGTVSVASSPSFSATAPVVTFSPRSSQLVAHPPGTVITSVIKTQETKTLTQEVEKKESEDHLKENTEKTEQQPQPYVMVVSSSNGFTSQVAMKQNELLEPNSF
Chain of SPIB (Q01892 whole entry): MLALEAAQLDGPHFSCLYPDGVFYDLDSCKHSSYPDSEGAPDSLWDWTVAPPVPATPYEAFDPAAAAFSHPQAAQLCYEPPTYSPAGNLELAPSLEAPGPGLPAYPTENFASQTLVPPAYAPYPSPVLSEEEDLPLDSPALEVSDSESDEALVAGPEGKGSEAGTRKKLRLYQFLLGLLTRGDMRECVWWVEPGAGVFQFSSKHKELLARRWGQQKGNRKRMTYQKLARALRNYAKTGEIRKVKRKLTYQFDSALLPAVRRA
Chain of ETV1 (P50549 whole entry): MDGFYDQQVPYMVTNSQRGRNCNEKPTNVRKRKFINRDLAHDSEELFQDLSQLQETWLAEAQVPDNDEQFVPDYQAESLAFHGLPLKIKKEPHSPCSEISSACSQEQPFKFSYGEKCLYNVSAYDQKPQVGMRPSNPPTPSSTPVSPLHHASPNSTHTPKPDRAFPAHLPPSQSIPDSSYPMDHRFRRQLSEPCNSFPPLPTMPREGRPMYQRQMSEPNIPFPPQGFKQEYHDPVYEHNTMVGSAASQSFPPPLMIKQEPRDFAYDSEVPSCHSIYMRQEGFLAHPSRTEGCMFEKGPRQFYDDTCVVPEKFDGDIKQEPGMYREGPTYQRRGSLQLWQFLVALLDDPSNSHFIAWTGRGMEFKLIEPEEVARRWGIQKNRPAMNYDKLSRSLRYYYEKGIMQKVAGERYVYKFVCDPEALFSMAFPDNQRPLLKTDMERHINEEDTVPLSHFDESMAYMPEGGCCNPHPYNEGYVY
Chain of CRX (O43186 whole entry): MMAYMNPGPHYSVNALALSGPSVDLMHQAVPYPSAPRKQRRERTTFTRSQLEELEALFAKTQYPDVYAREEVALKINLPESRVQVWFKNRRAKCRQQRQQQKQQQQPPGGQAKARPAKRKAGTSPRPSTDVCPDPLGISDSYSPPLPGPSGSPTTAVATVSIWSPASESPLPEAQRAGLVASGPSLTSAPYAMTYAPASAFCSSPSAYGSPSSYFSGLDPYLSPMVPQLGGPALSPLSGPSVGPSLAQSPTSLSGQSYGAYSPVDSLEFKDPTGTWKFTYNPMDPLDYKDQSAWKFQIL
Chain of HSF1 (Q00613 whole entry): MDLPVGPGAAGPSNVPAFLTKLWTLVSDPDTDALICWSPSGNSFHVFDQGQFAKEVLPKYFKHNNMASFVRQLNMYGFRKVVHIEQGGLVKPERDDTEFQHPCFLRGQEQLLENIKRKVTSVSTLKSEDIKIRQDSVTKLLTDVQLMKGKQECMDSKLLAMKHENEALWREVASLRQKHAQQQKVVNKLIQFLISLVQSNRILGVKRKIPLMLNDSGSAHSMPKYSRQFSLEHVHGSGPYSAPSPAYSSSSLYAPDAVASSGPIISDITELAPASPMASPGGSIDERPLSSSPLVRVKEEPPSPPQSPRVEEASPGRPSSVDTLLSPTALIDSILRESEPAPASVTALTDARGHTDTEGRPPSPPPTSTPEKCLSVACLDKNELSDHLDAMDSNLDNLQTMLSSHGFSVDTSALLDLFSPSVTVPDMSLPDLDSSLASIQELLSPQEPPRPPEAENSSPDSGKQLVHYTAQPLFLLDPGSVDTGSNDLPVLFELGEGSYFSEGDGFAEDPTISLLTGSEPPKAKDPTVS
Chain of ELF4 (Q99607 whole entry): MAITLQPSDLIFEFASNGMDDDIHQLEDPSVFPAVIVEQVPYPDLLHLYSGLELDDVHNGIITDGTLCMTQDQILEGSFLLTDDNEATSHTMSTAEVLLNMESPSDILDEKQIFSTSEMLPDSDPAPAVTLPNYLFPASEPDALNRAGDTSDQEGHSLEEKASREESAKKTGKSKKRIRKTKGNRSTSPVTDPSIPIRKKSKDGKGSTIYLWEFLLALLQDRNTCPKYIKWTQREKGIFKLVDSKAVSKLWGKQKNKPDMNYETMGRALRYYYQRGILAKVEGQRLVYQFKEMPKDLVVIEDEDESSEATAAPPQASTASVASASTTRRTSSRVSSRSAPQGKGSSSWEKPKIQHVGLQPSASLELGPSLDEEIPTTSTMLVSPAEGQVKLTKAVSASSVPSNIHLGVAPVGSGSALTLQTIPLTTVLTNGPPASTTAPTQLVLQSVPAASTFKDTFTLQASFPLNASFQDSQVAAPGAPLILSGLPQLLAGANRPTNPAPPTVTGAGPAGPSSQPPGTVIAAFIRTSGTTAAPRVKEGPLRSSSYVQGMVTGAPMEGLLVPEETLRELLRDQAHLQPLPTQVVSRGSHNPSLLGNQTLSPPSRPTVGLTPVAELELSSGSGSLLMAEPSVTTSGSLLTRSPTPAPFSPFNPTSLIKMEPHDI

What does the source list for TATGAC?
binding signal [1]: 1.31 fold enrichment (6-mer frequency, TF over GST control); binding signal [2]: 1.34 fold enrichment (6-mer frequency, TF over GST control); binding signal [3]: 1.37 fold enrichment (6-mer frequency, TF over GST control); binding signal [4]: 1.31 fold enrichment (6-mer frequency, TF over GST control); binding signal [5]: 1.34 fold enrichment (6-mer frequency, TF over GST control); binding signal [6]: 1.23 fold enrichment (6-mer frequency, TF over GST control); binding signal [7]: 1.27 fold enrichment (6-mer frequency, TF over GST control); binding signal [8]: 1.4 fold enrichment (6-mer frequency, TF over GST control); binding signal [9]: 1.32 fold enrichment (6-mer frequency, TF over GST control); binding signal [10]: 1.25 fold enrichment (6-mer frequency, TF over GST control); binding signal [11]: 1.33 fold enrichment (6-mer frequency, TF over GST control); binding signal [12]: 1.18 fold enrichment (6-mer frequency, TF over GST control); binding signal [13]: 1.28 fold enrichment (6-mer frequency, TF over GST control); binding signal [14]: 1.32 fold enrichment (6-mer frequency, TF over GST control); binding signal [15]: 1.45 fold enrichment (6-mer frequency, TF over GST control); binding signal [16]: 1.23 fold enrichment (6-mer frequency, TF over GST control); binding signal [17]: 1.45 fold enrichment (6-mer frequency, TF over GST control); binding signal [18]: 1.23 fold enrichment (6-mer frequency, TF over GST control); binding signal [19]: 1.26 fold enrichment (6-mer frequency, TF over GST control)
